Screening results: PubChem, National Center for Advancing Translational Sciences (NCATS)
Hits are enriched below; roughly 3.8% of the tested compounds scored in any of these assays.
TGFb inhibitor = TGF-b pathway inhibition. HepG2 CAGA-GFP TGF-b/SMAD3 reporter, GFP fluorescence, 18 h; TGF-beta stimulated, 500 pg/mL final. Potency, µM (titrated, usually from 46.1 µM), without a hit: top-dose activity, negative = inhibition, most hits filed as inhibitors. hit rate 1.2% among 410,000; further: on the % scale 0 is the no-effect control and ±100 the full control effect; nearly all actives have a fitted effect of over 65% in size
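Using HEPG2 CAGA-GFP reporter cells at 1000 cells/well, we pinned test compounds, stimulated with recombinant TGF-beta (500 pg/mL final) and measured total well GFP after 18 h.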
HT1080 IDH1KD tx = toxicity to HT-1080 IDH1 knockdown cells (counter line). HT-1080 IDH1 knockdown viability, ATP luminescence, 48 h. Potency, µM (doses to about 46.1 µM), inactives show at the highest dose activity, negative = toxicity, actives largely listed as cytotoxic. hit rate 2% among 360,000. AID 686971;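 further: 0% = DMSO wells and -100% = cell-free medium wells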
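IDH1KD HT-1080 cells, 750/well, RPMI + 5% FBS; compound pinned after 2 h settling; 48 h, 37 °C; CellTiter-Glo luminescence; % activity normalised to DMSO and no-cell wells; curves fitted, classed by r2 and efficacy.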
HT1080NT lethal = kills 2HG-producing HT-1080-NT fibrosarcoma cells | HT-1080-NT fibrosarcoma viability, CellTiter-Glo ATP luminescence, 48 h | Potency, µM (highest dose often 46.1 µM), inactives show at the top dose activity, negative = less viability, hits mostly cytotoxic | hit rate 1.6% among 360,000;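 further: NT is the 2HG producing partner of a matched IDH1 knockdown line; 0% = DMSO-treated cells and -100% = media-only wells without cells; nearly all actives have a fitted effect of over 55% in size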
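Viability of the 2HG-overproducing fibrosarcoma line after 48 hours of compound exposure at 37 degrees C was determined by luminescence with CellTiter-Glo, and concentration-effect curves were then fitted and categorized.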
S2 tox = cell viability loss in ATXN counter-screen; Potency, µM (doses to about 56.7 µM), usual class: cytotoxic; S2 cells (HEK-293 line with an ATXN2-luciferase reporter) viability, CellTiter-Fluor protease fluorescence, 24 h; AID 651635; hit rate 0.49% among 400,000; further: nearly all actives have a fitted effect of over 40% in size
HepG2 viability = kills HepG2 cells in TGF-b inhibitor counter-screen | Potency, µM (series often up to 46.1 µM), for the others: at the highest dose activity change, negative = cytotoxicity, actives largely listed as cytotoxic | HepG2 CAGA-GFP viability, ATP luminescence, 18 h | hit rate 0.76% among 410,000
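CellTiter-Glo luminescence gave cytotoxicity after 18 hours at 37 degrees C. The cells were HepG2 CAGA-GFP in 1% FBS DMEM, stimulated with 500 pg/mL TGF-beta after compound addition. %Activity was normalised to no-cell wells (complete cell-killing) and DMSO (no toxicity), and curves were fitted and classified.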
ATXN2 expr inh = inhibitors of ATXN2 expression | HEK-293 ATXN2-luciferase reporter, luminescence, 24 h | Potency, µM (doses to about 57 µM), for the others: at the highest dose activity change, negative = inhibition, usual class: inhibitors | hit rate 0.72% among 360,000; further: on the % scale 0 is the no-effect control and ±100 the full control effect; nearly all actives have a fitted effect of over 55% in size
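qHTS (up to 57 uM final) was run with 24 h compound exposure of reporter cells at 37 °C. Each well was multiplexed: SteadyGlo luminescence measured ATXN2-luciferase expression after a fluorogenic Gly-Phe-AFC viability readout (25 uM final).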
The depositor's hits bear a star; [ ] = another dose, or the depositor's remark. The call rests on the fitted dose curve; in most records, active means well fitted curve in the direction sought with a large enough effect; inconclusive means small, poorly fitted or top-dose-only effect, or another doubt; inactive means no such curve, though single readings can be large; an effect the other way counts as inactive or inconclusive. Potency means the concentration at half of the fitted maximal effect.

Screening Cc1cccc(CN2CCc3nnc(C(C)NC(=O)C4CCOCC4)n3CC2)c1 (stereo not drawn) returned S2 tox inactive.
O=C(c1cccc(F)c1F)N1CCOc2ccc(CN3CCC(Oc4cccnc4)CC3)cc2C1 was read as S2 tox inactive.
CCc1nc2c(OCc3cc(Cl)cc(Cl)c3)cccn2c1N(C)C(=O)c1ccccc1F was read as TGFb inhibitor inconclusive, HT1080 IDH1KD tx inconclusive, HT1080NT lethal 18µM*, S2 tox inconclusive, HepG2 viability -38% and ATXN2 expr inh 0%.
`C[C@]12CC[C@@H]3c4ccc(O)cc4CC[C@H]3[C@H]1C[C@@H](O)[C@H]2O` gave ATXN2 expr inh 10%.
COc1ccc(C2NC(=S)N3C(c4ccc(OC)c(OC)c4)NC(=S)N23)cc1OC (stereo not drawn) was read as S2 tox inactive.
Cc1nn2c3ccccc3nc2c2ccccc12 was read as TGFb inhibitor inconclusive, HT1080 IDH1KD tx inconclusive, HT1080NT lethal inconclusive, S2 tox inactive, HepG2 viability 16µM* and ATXN2 expr inh 7%.
`COc1ccc(CN2CCC(n3cc(C(=O)N4CCCCC4)nn3)CC2)c(OC)c1` gave S2 tox inactive.
Screening COc1ccc(-c2nc(-c3ccccn3)no2)cc1 returned TGFb inhibitor -1%, HT1080 IDH1KD tx 9.2µM*, HT1080NT lethal 8.2µM*, S2 tox inactive, HepG2 viability 3.5µM* and ATXN2 expr inh inconclusive.
For Oc1c(Br)cc(/C=N/Nc2ccc(Cl)nn2)cc1Br the results were TGFb inhibitor 4%, HT1080 IDH1KD tx -10%, HT1080NT lethal -1%, HepG2 viability 5% and ATXN2 expr inh 11%.
Screening O=c1[nH]c2cc3ccccc3cc2nc1-c1nnnn1C1CCCC1 returned HT1080 IDH1KD tx 16µM*, HT1080NT lethal inconclusive, S2 tox inconclusive and ATXN2 expr inh -23%.
COc1ccc(Cn2c(/C=C/c3ccccc3)nc3ccccc32)cc1 was read as TGFb inhibitor inconclusive, HT1080 IDH1KD tx inconclusive, HT1080NT lethal 11µM*, S2 tox inactive, HepG2 viability -60% and ATXN2 expr inh 99%.
For CC[C@H](C=C[C@@H](C)[C@H]1CC[C@H]2[C@@H]3CC=C4C[C@@H](O)CC[C@]4(C)[C@@H]3CC[C@]12C)C(C)C the results were ATXN2 expr inh -2%[25.6 µM].
`CC(=O)N1c2ccc(S(=O)(=O)NCCC(=O)Nc3ccc(C)c(Cl)c3)cc2CC1C` (stereo not drawn) gave TGFb inhibitor inconclusive, HT1080 IDH1KD tx -5%, HT1080NT lethal -2%, S2 tox inactive, HepG2 viability -21% and ATXN2 expr inh -18%.
O=C(CCS(=O)(=O)Cc1ccccc1)Nc1nc2c(s1)CCCC2 was read as TGFb inhibitor inconclusive, HT1080 IDH1KD tx 8.9µM*, HT1080NT lethal inconclusive, S2 tox inactive, HepG2 viability 13% and ATXN2 expr inh 17%.
For COc1cc(C2c3cc4c(cc3OC(Nc3ccc(C(=O)O)cc3)C2C)OCO4)cc(OC)c1OC (stereo not drawn) the results were TGFb inhibitor inconclusive, HT1080 IDH1KD tx inconclusive, HT1080NT lethal 0.52µM*, S2 tox inconclusive, HepG2 viability -9% and ATXN2 expr inh -22%.
For Nc1ccc(-n2c(N)c(C(=O)NCc3ccc4c(c3)OCO4)c3nc4ccccc4nc32)cc1 the results were TGFb inhibitor -23%, HT1080 IDH1KD tx -14%, HT1080NT lethal -16%, S2 tox inactive, HepG2 viability -14% and ATXN2 expr inh inconclusive.
`CCN1CCN(c2nc3c(S(=O)(=O)c4ccc(Br)cc4)nnn3c3ccsc23)CC1` gave TGFb inhibitor -4% and HepG2 viability -12%.
CC(C)C(=O)NC(c1ccco1)c1ccc2cccnc2c1O (stereo not drawn) was read as TGFb inhibitor -23%, HT1080 IDH1KD tx inconclusive, HT1080NT lethal 4.1µM*, S2 tox inconclusive, HepG2 viability -18% and ATXN2 expr inh inconclusive.
Screening COc1ccccc1CNC(=O)c1cccc(S(=O)(=O)N2CCN(c3ccc(F)cc3)CC2)c1 returned TGFb inhibitor inconclusive, HT1080 IDH1KD tx -12%, HT1080NT lethal -7%, S2 tox inactive and HepG2 viability -21%.
`COc1c(C)cc(C(O)c2ncc(-c3ccc(C(F)(F)F)cc3)[nH]2)cc1C` (stereo not drawn) gave TGFb inhibitor inconclusive, HT1080 IDH1KD tx 16µM*, HT1080NT lethal inconclusive, S2 tox inactive, HepG2 viability -46% and ATXN2 expr inh -9%.
`CC(=O)c1c(C)[nH]c(C(=O)OCc2nnc(-c3ccc([N+](=O)[O-])cc3)o2)c1C` gave TGFb inhibitor -11%, HT1080 IDH1KD tx inconclusive, HT1080NT lethal 23µM*, S2 tox inconclusive, HepG2 viability -21% and ATXN2 expr inh -28%.
For Cc1nn2c(N3CCN(C)CC3)c3c(nc2c1-c1ccccc1)CCCC3 the results were TGFb inhibitor -10%, HT1080 IDH1KD tx -8%, HT1080NT lethal -8%, S2 tox 20µM*, HepG2 viability -18% and ATXN2 expr inh inconclusive.
For CCc1ccc(CNC(=O)C2CCCN(c3nn4cc(-c5ccc(F)cc5)nc4s3)C2)cc1 (stereo not drawn) the results were TGFb inhibitor 0% and HepG2 viability -3%.
`COCCCNCCOc1ccc(C(C)(C)c2ccccc2)cc1` gave TGFb inhibitor inconclusive, HT1080 IDH1KD tx inconclusive, HT1080NT lethal inconclusive, S2 tox inactive, HepG2 viability -40% and ATXN2 expr inh -28%.
For CC(C)S(=O)(=O)c1oc(-c2ccc(F)cc2)nc1S(=O)(=O)c1ccccc1 the results were TGFb inhibitor 1.4µM* and HepG2 viability 3.2µM*.
O=c1cc(O)c(Cl)c[nH]1 was read as S2 tox inactive and ATXN2 expr inh -11%.
